Among all 48,000 compounds or so, about 13,000 (27%) showed an effect of 50% or more. This is one part of the list.
system: Wolbachia pipientis; assay: Anti-Wolbachia Cell-Based Screen; format: functional; parameters: scale not given: in the data most compounds retested in dose-response had high values; details: 5 µM

SMILES | Percent Effect [%]
N#Cc1cc(C(F)(F)F)ccc1NCC1CCS(=O)(=O)CC1 | -17.13
Cc1nc(C)n(CC2CCCN(Cc3cccc(C(N)=O)c3)C2)n1 (configuration not stated) | 133.9
O=C(NCc1ccc(-n2cncn2)nc1)c1cc(Cl)ccn1 | 100.5
O=S(=O)(c1cccnc1)N1C[C@@H]2CC[C@H](C1)N(Cc1ccccc1)C2 | -31.29
CC(C)CCN(C)Cn1ncc2cn(-c3ccccc3)nc2c1=O | 5.11
COCC(=O)N1CCCC1c1cccc(C)c1C (configuration not stated) | 4.955
CN(C)Cc1ccc(C2CCCCN2C(=O)c2cc(C3CC3)n[nH]2)cc1 (configuration not stated) | 2.856
CC(=O)N1CCC(NC(=O)CN2CCCc3c(C)ccc(F)c32)CC1 | 97.89
Cn1ncnc1-c1ccnc(NCc2ccncc2)n1 | 2.269
CCN(CC1CCOC1)C(=O)c1ccc(COc2ccccc2C#N)o1 (configuration not stated) | 0.9785
CC1CCCN(Cc2csc(-c3ncccn3)n2)CC1 (configuration not stated) | 3.521
Cc1nn(C)c(C)c1C1CCCN1Cc1nc(N)c2ccccc2n1 (configuration not stated) | 120.3
O=C1OCCN1CC(=O)N1C[C@H]2CC[C@@H]1CN(C(=O)c1ccccc1)C2 | -14.7
Cn1ccc(C(=O)N2CCC(c3cc(CCO)n(C)n3)C2)n1 (configuration not stated) | 79.61
Cc1cc(C(=O)NCC2COCc3c(C)nnn3C2)no1 (configuration not stated) | -12.47
CC(C)n1ncc2c1NC(=O)CC21C(=O)Nc2c(Cl)cc(Cl)cc21 (configuration not stated) | -10.03
Cc1cc(C(=O)N2CCc3c(ncnc3N3CCOCC3)C2)[nH]n1 | -12.68
Cc1cccc(N2CC[C@@H]3[C@@H](CO[C@H]3CNS(C)(=O)=O)C2)n1 | -14.44
CCCc1cc(C(=O)N(Cc2cccnc2)Cc2cccnc2)[nH]n1 | -21.08
CN(C)S(=O)(=O)N1CCN(c2ccnc(N3CCCC3)n2)CC1 | 6.981
Cc1ccccc1C1CCN(CCn2cc(-c3nccs3)nn2)C1 (configuration not stated) | -6.567
COc1ccc(-n2nc(C)c(C(C)=O)c2C)cc1CO | -7.291

SMILES | Percent Effect [%]
CNC(=O)CS(=O)(=O)C1CCN(S(=O)(=O)c2c(F)cccc2F)CC1 | 3.089
COc1ccccc1-c1noc(CNc2ccc(F)cc2OCCO)n1 | 0.4936
Cc1nccn1CCCC(=O)N1CCN(c2cccnc2)CC1 | -0.7063
COc1ccc(NC(=O)Nc2cnc(N3CCN(C)CC3)nc2)cc1Cl | 89.39
Cc1ncsc1CNc1ccn(Cc2ccccc2)n1 | -3.966
CCc1cnc(CNC(=O)NC2CC(C)(C)OC2(C)C)s1 (configuration not stated) | 0.9333
Cc1cccc2c(=O)c(C(=O)N3CCCC4(CN(C)C(=O)O4)C3)c[nH]c12 (configuration not stated) | 3.697
COc1ccc2c(c1)OCC(Cc1ccc(N)cn1)C2 (configuration not stated) | -6.73
CCn1cnnc1CN(C)c1nccc(C2CCCC2)n1 | -5.507
Cc1csc(CNC(=O)N(C)Cc2nnc3n2CCC3)n1 | -16.98
CC(=O)N1CC2(CCN(C(=O)N(C)C)CC2)c2cc(C)ccc21 | 1.573
CCN(CC(=O)NC)C(=O)Cc1nc(-c2ccco2)oc1C | -1.768
Cc1noc(-c2c[nH]nc2C2CCCN2C(=O)c2ccccc2)c1C (configuration not stated) | 143.3
COc1cc(C(=O)NS(=O)(=O)c2cccc(C#N)c2)cc(OC)c1C | 111.6
CCCn1cc(-c2ccnc(NC3CCCc4ccccc43)n2)c(C)n1 (configuration not stated) | 2.739
CN(C)Cc1nnc(C(=O)N(C)Cc2ccc(F)cc2)o1 | -46.46
CC(=O)c1ccc(N2CCN(C(=O)NC(C)c3ccc(C)o3)CC2)cc1 (configuration not stated) | -3.361
CCOC(=O)C1CCN(C(=O)c2cc(Br)ccc2-n2cnnn2)CC1 | 129.1
COc1ccccc1-c1ccnc2nc(N3CCCCC3)[nH]c(=O)c12 | 113.6
CNC(=O)C1Cn2ccnc2C2(CCN(C(=O)c3ccccn3)CC2)O1 (configuration not stated) | -8.502
CCc1nc(CN(C)C2CCN(Cc3cnc(C)cn3)C2)no1 (configuration not stated) | 5.773
NC(=O)CN1CCCN(C(=O)c2ccn(-c3cccc(F)c3)n2)CC1 | -12.78

SMILES | Percent Effect [%]
COCCCNc1ncc(-c2cccc(F)c2)c(-c2nccn2C)n1 | 116.3
COc1nc2c(cc1C(=O)NCCc1nc(C)c(C(=O)O)s1)CCC2 | -5.377
COCCN1CCC(NCc2cccc(C)c2)C1 (configuration not stated) | 89.68
CO[C@H]1[C@@H]2CC[C@H]1CN(c1nc(C)nc3sccc13)C2 | 2.93
O=C1CCC[C@]2(CN(S(=O)(=O)N3CCCCC3)C[C@H]2c2cccnc2)N1 | 175
CC1COCCN1C(=O)c1ccc(=O)n(CCOc2ccccc2)n1 (configuration not stated) | -6.742
C1CN(CC2CCOCC2)Cc2c(COCC3CC3)nnn2C1.O=C(O)C(F)(F)F | 2.92
CC(CNC(=O)N1CCN(Cc2ccon2)CC1)Cc1cccs1 (configuration not stated) | -18.64
COc1ccc(CNC(=O)CCSCc2csc(C)n2)cn1 | 99.67
CC(C)c1nccn1C1CCCN(C(=O)c2ccc3nncn3c2)C1 (configuration not stated) | 89.79
Cc1ccnc(NS(=O)(=O)c2cc(C(N)=O)n(C)c2)c1 | 8.268
Cc1cccc(CO[C@@H]2C[C@H]3CN(C(=O)c4cnccn4)CCN3C2)n1 | -10.31
CC1=N[C@@]2(CC[C@@H]3CN(Cc4ccccc4C)C[C@@H]32)C(=O)N1CC1CC1.O=C(O)C(F)(F)F | 101.1
NS(=O)(=O)c1ccc(NCc2ccccc2)cc1C(F)(F)F | 11.93
O=C(NCCNc1cnccn1)N1CCN(c2nccs2)CC1 | 115.8
O=C(c1cccn1Cc1cccs1)N1CCN(C2CC2)CC1 | 5.207
Cc1nc(CNCc2ccc(N3CCN(C)CC3)nc2)cs1 | -1.26
N#Cc1ccc(NCc2cccnc2N2CCC(C(N)=O)CC2)cn1 | 11.59
CC(=O)NCCCSC1CCCN(c2ccccc2Cl)C1=O (configuration not stated) | 1.649
COc1ccc2c(c1)C1(CCN(Cc3ccccn3)CC1)N(C)CC2.O=C(O)C(F)(F)F.O=C(O)C(F)(F)F | -3.791
CCC(=O)N1CCC(n2cc(C(C)(C)O)nn2)CC1 | -6.105
O=C(Cc1ccncc1)N1CCC2(CC1)CC(c1ccccc1)CO2.O=C(O)C(F)(F)F (configuration not stated) | 104.1

SMILES | Percent Effect [%]
CC(C)NC(=O)N1CCc2onc(C(=O)Nc3cccnc3)c2C1.O=C(O)C(F)(F)F | -28.12
CCCOCC1CCN(C(=O)Cn2cccc(OC)c2=O)C1 (configuration not stated) | -15.28
Cc1nc(N2CCC(C(O)c3nccn3C)CC2)c2cccnc2n1 (configuration not stated) | -5.3
CCc1nc(CN2CCCN(C(=O)C3CCC3)CC2)cs1 | 7.838
CN(CC(=O)N1CCCC1)Cc1nc2c(cnn2C)c(=O)[nH]1 | 28.73
CN(C)Cc1ccnc(C2CCCN2Cc2cccc(F)c2F)n1 (configuration not stated) | 111
O=C(c1ccc2cc[nH]c2c1)N1CCC(Nc2cccnn2)CC1 | 107.6
CCc1nc(C2CCCN2C(=O)c2ccc(=O)n(CC)n2)no1 (configuration not stated) | -10.47
COc1cc(CN(C(=O)Nc2cccnc2OC)C2CC2)ccc1O | -7.175
CNC(=O)CN1CCC(CN(C)CCSc2ccccc2)CC1 | 112.7
CC(C)N1CCC(CNC(=O)COc2ccc(F)cc2F)C1 (configuration not stated) | 8.17
COc1ccc(C(=O)N(C)Cc2nnc3ccccn23)c(OC)c1 | -6.181
COc1ccccc1N1CCN(C(=O)Cn2nccc2C)CC1(C)C | 4.467
O=C(O)[C@@H]1CN(Cc2c[nH]c(CC3CCCC3)n2)C[C@H]1c1ccncc1 | -4.479
CSc1ccc(OCCN2CCNC(=O)C2C)cc1 (configuration not stated) | 111.5
Cn1cc(Br)cc(NC(=O)CC(C)(C)C)c1=O | 3.241
CCN(CC)Cc1cc(C(=O)N2CC(C)(C)[C@@](C)(O)C2)c(C)o1 | -3.4
Cc1cnc(C(=O)N2CCC3(CCCN(c4nncs4)C3)C2)cn1 (configuration not stated) | -22.67
COC(=O)C1CCN(c2cncc(-n3nc(C)cc3C)n2)CC1 | -8.177
O=C(Cc1ccc2c(c1)CCO2)Nc1cccnc1-n1cncn1 | -24.6
CCc1noc(C(C)N2CCN(c3ncnc4sccc34)CC2)n1 (configuration not stated) | -87.61
COCC(=O)N1CCN(c2cc(C)nc(C3CCCN3C(C)=O)c2)CC1 (configuration not stated) | 105.4

SMILES | Percent Effect [%]
COCCN1CCc2nc(SCc3ccc(F)cc3)[nH]c(=O)c2C1 | 106
O=C(NCc1ccccn1)c1cnc(C2CCCN2)cn1 (configuration not stated) | 135
COC(CNC(=O)c1ccc[nH]1)c1cccc(Cl)c1 (configuration not stated) | -25.79
CCCC(=O)N1CCN(c2cc(-n3cnc(C)c3C)nc(C)n2)CC1 | -4.899
O=C1CCC2(CCCN(C(=O)c3ccoc3)C2)CN1Cc1ccncc1 (configuration not stated) | 9.259
Cc1ccc(C(N)=O)c(N2C[C@H]3OC(=O)N(C4CCCC4)[C@H]3C2)n1 | 112.7
O=C(O)C(F)(F)F.O=C(c1ccncc1)N1C[C@@H]2CCN(c3cccnc3)C[C@@H]2C1 | -5.49
COCCN1CCCC2(CCN(C(=O)c3cnc(O)cn3)C2)C1=O (configuration not stated) | -81.96
COCCN(Cc1ccc(F)cc1Cl)C(=O)c1cnn(C)c1C | -5.759
FC(F)(F)CCc1ncnn1-c1ccc2c(c1)OCO2 | -6.748
CC(CS(C)(=O)=O)N(C(=O)CCc1ccc(Cl)s1)C1CC1 (configuration not stated) | -4.139
Cc1ccccc1C(CC(=O)NCC(N)=O)c1ccccc1 (configuration not stated) | -4.865
CN(C)CC(=O)N1CCC2(CC(=O)N(c3cccc(C#N)c3)C2)C1.O=C(O)C(F)(F)F (configuration not stated) | -15.58
O=C1CCCN1CCN1CCC(c2ccn[nH]2)CC1 | 6.838
Cc1ccc(S(=O)(=O)N2CC[C@@H]3C[C@H](NC(=O)c4[nH]ncc4Br)[C@@H]32)cc1 | 95.45
Cc1ccc(CCc2nc(C3CCOC3)no2)o1 (configuration not stated) | 90.49
O=C(CNC(=O)c1cnc2ccccc2c1O)NCCCn1ccnc1 | 9.933
CCN(Cc1ccoc1)C(=O)c1ccncc1O | 2.225
c1ccc(-c2nc3c(c(NCCn4cccc4)n2)CCNCC3)nc1 | -2.581
